Results filed as inconclusive are left out. Unmarked numbers belong to inactive results. Active and inactive are the calls of the source. The call rests on the fitted dose curve; in most records, active means well fitted inhibition curve with a large enough effect; inconclusive means small, poorly fitted or top-dose-only effect; inactive means flat fitted curve, though single readings scatter.
test system: Zika virus NS2B-NS3 protease; assay: Primary screen GU AMC qHTS for Zika virus inhibitors (AID 1347154); conditions: Zika NS2B-NS3 unlinked protease, AMC fluorogenic substrate; series mostly up to 54.1 µM; activity change, negative = inhibition: at the top concentration;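 further: 0% = no-inhibitor control and -100% = no-enzyme control; nearly all actives have a fitted effect of over 70% in size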
Description: Avindra Nath, Ph.D., National Institute of Neurological Disorders and Stroke (NINDS), Bethesda, MD
Radhakrishnan Padmanabhan, Ph.D., Georgetown University (GU), Washington D.C.
Zika Virus causes congenital defects, including microcephaly and is associated with Guillain-Barre syndrome, eningoencephalitis and myelitis in infected adult. […] Using a target-based approach, we hope to establish a screening paradigm to uncover novel, cell-active NS2B-NS3 protease (Zika Virus) specific inhibitors from NCATS' collection of small molecules using qHTS.
Early Translation Branch (ETB)
National Center for Advancing Translational Sciences (NCATS), Rockville, MD
National Institute of Health (NIH), Bethesda, Maryland
Padmanabhan lab provided the NS2B hydrophilic domain and NS3 protease domain in a noncovalent complex used for the unlinked assay. Control compound aprotinin is obtained from Thermo Scientific (#78432; Waltham, Massachusetts). NS2B-NS3 AMC substrate (Bz-Nle-Lys-Arg-Arg-AMC; Nle-KRR-AMC) purchased from Bachem (#I-1995; Torrance, CA). Ac-VKTGKR-AMC purchased from Genscript or Bachem, Ac-FAAGKR-AMC purchased from Genscript, Ac-GLVKRR-AMC purchased from Genscript, Ac-LKKR-AMC purchased from Genscript.
GU AMC unlinked NS2B-NS3 protease qHTS protocol
Briefly, 3 microL of Zika virus unlinked NS2B-NS3 protease (25 nM for linked final concentration), in assay buffer (10 mM Tris-HCl pH 8.0 with 0.01% Tween 20) was dispensed into a 1,536-well solid-bottom black plate (Greiner Bio One, Monroe, NC). […] Plates were then read immediately on a ViewLux High-throughput CCD imager (PerkinElmer, Waltham, MA) equipped with standard UV fluorescence optics (340(30) nm excitation, 450(20) nm emission) then incubated (room temperature, protected from light) for 15 minutes (~20% conversion). The change in fluorescence intensity over the 15-minute reaction period was normalized against no-inhibitor and no-enzyme controls and the resulting percent inhibition data were fitted to a 4-parameter Hill equation. Aprotinin was used as the intraplate control.

Row | Compound | activity change, negative = inhibition [%] | Potency
1 | CC(=O)OCC(=O)[C@@]1(O)CC[C@H]2[C@@H]3CCC4=CC(=O)C=C[C@]4(C)[C@@H]3[C@@H](O)C[C@@]21C | 16.3 | 
2 | CS(=O)(=O)c1ccc(C2=C(c3ccccc3)C(=O)OC2)cc1 | 34.3 | 
3 | CCOc1ccccc1N=Nc1c(C)[nH]n(-c2nc(-c3ccccc3)cs2)c1=O | -0.557 | 
4 | Nc1ncnc2c1ncn2[C@@H]1O[C@H](CO)[C@@H](O)[C@@H]1O |  | inactive
5 | O=c1[nH]c(=O)n([C@H]2C[C@@H](O)[C@@H](CO)O2)cc1I | 0.0631 | 
6 | Cc1cnc(-c2cc(N3CCN(C(=O)CCS(C)(=O)=O)CC3)ncc2Cl)c(C)c1 | -16.3 | 
7 | COc1cc(Nc2nc3ccccc3nc2NS(=O)(=O)c2ccc(NC(=O)c3ccc(C)c(OC)c3)cc2)cc(OC)c1 | 1.92 | 
8 | COc1cc2nc(-c3cc(F)ccc3O)nc(N[C@@H]3CNC[C@@H]3C(C)(C)O)c2cc1OC | 13.9 | 
9 | CC(C)CNc1ccnc(NCc2csc(-c3ccccc3)n2)n1 | -3.24 | 
10 | CN1N=C(N)c2cn([C@@H]3O[C@H](COP(=O)(O)O)[C@@H](O)[C@@H]3O)c3ncnc1c23 | -6.6 | 
11 | CCCCC(C=O)NC(=O)C(CC(C)C)NC(=O)OCc1ccccc1 (stereo not given) | 10.2 | 
12 | CC[C@H](CC#N)OC(=O)N[C@@H](C)c1cccc(NC(=O)Nc2ccc(-c3cnco3)c(OC)c2)c1 | -4.89 | 
13 | CCCC1OC2C[C@@H]3[C@H]4CCC5=CC(=O)C=C[C@]5(C)[C@H]4C(O)C[C@]3(C)[C@]2(C(=O)CO)O1 (stereo not given in full) | -3.79 | 
14 | CCC(=C(CC)c1ccc(O)cc1)c1ccc(O)cc1 | -11.7 | 
15 | CC(C)[C@H](O)C(=O)N[C@@H](C)C(=O)N[C@@H]1C(=O)N(C)CCc2ccccc21 | -0.141 | 
16 | CC(C)C[C@@H](C(=O)N[C@H](C(=O)OC1CCCC1)c1ccccc1)[C@H](O)C(=O)NO | -15.4 | 
17 | NCC1CCC(C(=O)O)CC1 (stereo not given) | 12 | 
18 | CC(=O)OCC(=O)[C@@]12OC(C)(C)O[C@H]1C[C@H]1[C@@H]3C[C@H](F)C4=CC(=O)C=C[C@]4(C)[C@@]3(F)[C@@H](O)C[C@@]12C | 11.3 | 
19 | Cc1cnc(Nc2cccc(CN3CCOCC3)c2)nc1Nc1cccc(S(=O)(=O)NC(C)(C)C)c1 | 5.83 | 
20 | Cc1cc2nc3c(=O)[nH]c(=O)nc-3n(CC(O)C(O)C(O)CO)c2cc1C (stereo not given) | -11.7 | 

Row | Compound | activity change, negative = inhibition [%] | Potency
21 | O=c1[nH]c(=O)n([C@H]2C[C@@H](O)[C@@H](CO)O2)cc1C(F)(F)F | -1.08 | 
22 | CCN1CCC(n2cc(CNc3cc(Cl)c4ncc(C#N)c(Nc5ccc(F)c(Cl)c5)c4c3)nn2)CC1 | -2.25 | 
23 | C#C[C@]1(O)CC[C@H]2[C@H]3CCc4cc(OC)ccc4[C@H]3CC[C@@]21C | -6.99 | 
24 | CCC=CC[C@H]1C(=O)CC[C@@H]1CC(=O)OC | 22.5 | 
25 | CC(C)C[C@H](NC(=O)c1cc2ccccc2s1)C(=O)N1CCN(C(=O)[C@H](CO)NS(=O)(=O)c2ccc(Cl)cc2Cl)CC1 | -4.89 | 
26 | COc1ccc2c(c1)CC[C@H]1[C@@H]2CC[C@]2(C)[C@@H](NCCCCCCN3C(=O)C=CC3=O)CC[C@H]12 | -1.52 | 
27 | NC(=O)c1nnn(Cc2cc(Cl)c(C(=O)c3ccc(Cl)cc3)c(Cl)c2)c1N | -9.17 | 
28 | CN(CC=CC#CC(C)(C)C)Cc1cccc2ccccc12 | -5.31 | 
29 | COC(=O)[C@H](c1ccccc1Cl)N1CCc2sccc2C1 | -14 | 
30 | Nc1[nH]nc2nnc(-c3c(-c4ccccc4)nn4ccccc34)cc12 | -4.2 | 
31 | CCNC(=O)Nc1ccc(Oc2ncnc(N)c2C=NOC)cc1Cl | 2.63 | 
32 | COc1ccc(CCN(C)CCCOc2ccc(S(=O)(=O)c3[nH]c4ccccc4c3C(C)C)cc2)cc1OC | 2.04 | 
33 | O=C(O)C1=CC(O)C(O)[C@H](O)C1 (stereo not given in full) | 3.21 | 
34 | CC1CCN(c2cc(N3CCN(C)CC3)ccc2NC(=O)c2cc(C#N)c[nH]2)CC1 | 9.93 | 
35 | CN1CC(=O)N2C(Cc3c([nH]c4ccccc34)[C@H]2c2ccc3c(c2)OCO3)C1=O (stereo not given in full) | -11.5 | 
36 | Cc1cn([C@@H]2C[C@@H](O)[C@H](CO)O2)c(=O)[nH]c1=O | 3.68 | 
37 | COC(=O)N1CCN(Cc2cccc(NC(=O)Nc3ccc(C)nc3)c2F)CC1 | -9.94 | 
38 | O=C(c1ccc(F)c(F)c1Nc1ccc(I)cc1F)N1CC(O)([C@H]2CCCCN2)C1 | 17.6 | 
39 | OC[C@H]1O[C@@H](OCCc2ccc(O)cc2)[C@H](O)[C@@H](O)[C@H]1O | 1.2 | 
40 | CCC[C@H](N[C@@H](C)C(=O)N1[C@@H]2CCCC[C@H]2C[C@H]1C(=O)O)C(=O)OCC | 4.11 | 

Reference: PubChem BioAssay (NCATS)
